The source of these data is PubChem BioAssay (NCI).

About 83,000 compounds went through this panel and 20% of them were active in at least one assay; those are over-represented in the sample as a whole.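 Compound tested at a single concentration for 48 hours in 96-well plates; a percent growth value below 10 was scored as active.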 Values without a mark were called inactive. Active and inactive are the calls of the source.

Test systems include NCI-H23 lung; NCI-H322M lung; HOP-62 NSCLC; NCI-H460 lung; HOP-92 NSCLC; A549/ATCC NSCLC; 786-0 renal; COLO 205 colon.
Test in all cases: NCI-60 one-dose screen, 48 h (100 = growth as untreated, 0 = no growth, -100 = all killed)
Common to all, as to conditions: 10 µM unless noted

Turning to `CCOC(=O)C1=C(C)N2C(=NC3=C(CCCC/C3=C\c3ccccc3)C2c2ccccc2)S1` (configuration not stated), the growth with NCI-H23 lung was 95.5%; in the test on NCI-H322M lung, 92%; in the test on HOP-62 NSCLC, 117%; with NCI-H460 lung, 99.1%; in the test with HOP-92 NSCLC, -2.46% (active); in the test with A549/ATCC NSCLC it was 99.1%. The growth in the test on 786-0 renal is 96.6%; with COLO 205 colon, 117%.
For `CN(C)c1ccc(/C=C(\C#N)c2cc3ccccc3n2C)cc1`, the growth with NCI-H23 lung is 34.6%; in the test on NCI-H322M lung, 49.7%; in the test on HOP-62 NSCLC it was 62.1%; with NCI-H460 lung, 5.38% (active); in the test on HOP-92 NSCLC, 72.5%; in the test on A549/ATCC NSCLC, 24.6%. In addition, the growth in the test with 786-0 renal is 38.6%; in the test with COLO 205 colon, -17.2% (active).
Regarding `Cc1ccc(N=c2nc3sc4c(C)ccc(C)c4n3c(N)c2C#N)cc1`, the growth is 90.2% in the test on NCI-H23 lung; 113% with NCI-H322M lung; 101% in the test with HOP-62 NSCLC; 105% with NCI-H460 lung; 76.6% in the test on HOP-92 NSCLC; 100% in the test on A549/ATCC NSCLC. Moreover, the growth with 786-0 renal was 101%; with COLO 205 colon it was 108%.
For the compound `CC(=O)Nc1ccccc1-c1n[nH]c(=O)[nH]c1=O`, the growth in the test with NCI-H23 lung was 102%; in the test with NCI-H322M lung, 105%; in the test on HOP-62 NSCLC it was 97.6%; in the test with NCI-H460 lung, 104%; with HOP-92 NSCLC it was -10.8% (active); in the test with A549/ATCC NSCLC, 116%. Moreover, the growth in the test with 786-0 renal is 98.4%; with COLO 205 colon, 115%.
Regarding `O=[N+]([O-])c1ccc2nc(N/N=C/c3ccc(O)cc3)sc2c1`, the growth in the test with NCI-H23 lung is 73.3%; with NCI-H322M lung, 58.8%; with HOP-62 NSCLC it was 68.7%; in the test on NCI-H460 lung, 48.5%; in the test with HOP-92 NSCLC, 58.9%; with A549/ATCC NSCLC it was 30.7%. Moreover, the growth in the test on 786-0 renal is 50.9%; in the test with COLO 205 colon, 89.9%.
As for `Nc1cccc2c(=S)c3ccccc3[nH]c12`, the growth in the test with NCI-H23 lung was 95.9%; in the test on NCI-H322M lung, 92.1%; with HOP-62 NSCLC, 82.7%; with NCI-H460 lung, 95.7%; in the test on HOP-92 NSCLC, 98.4%; in the test with A549/ATCC NSCLC, 108%. The growth in the test with 786-0 renal was 106%; in the test on COLO 205 colon it was 114%.
As to `CC(C)(C)[Si](C)(C)OC1[C@@H](CNC(=O)NC(=O)CCl)O[C@@H](n2cnc3c(N)ncnc32)[C@H]1O[Si](C)(C)C(C)(C)C` (some centres not stated), the growth was -72.4% (active) in the test on NCI-H23 lung; 111% with NCI-H322M lung; -60.1% (active) in the test on HOP-62 NSCLC; -82.4% (active) in the test on NCI-H460 lung; -79.2% (active) in the test on HOP-92 NSCLC; -22.3% (active) in the test with A549/ATCC NSCLC. The figures for the growth in the test with 786-0 renal and with COLO 205 colon were -55.4% (active) and -16.8% (active), respectively.
For `Cc1ccccc1-n1nnc(C(=O)Nc2nc(-c3ccccc3)c(-c3ccccc3)s2)c1C`, the growth in the test on NCI-H23 lung was 76.3% [50 µM]; in the test on NCI-H322M lung it was 84.4% [50 µM]; with HOP-62 NSCLC, 84.8% [50 µM]; in the test on NCI-H460 lung, 73.2% [50 µM]; with HOP-92 NSCLC, 62.3% [50 µM]; in the test with A549/ATCC NSCLC, 65.4% [50 µM]. The growth was 87.4% [50 µM] with 786-0 renal and 92.8% [50 µM] in the test on COLO 205 colon.
As to `Cc1c(C)n(CC(O)CNC2CCCCC2C)c2ccccc12` (configuration not stated), the growth was -19.7% (active) in the test with NCI-H23 lung; 31.7% in the test with NCI-H322M lung; -71.3% (active) with HOP-62 NSCLC; 11.2% in the test on NCI-H460 lung; -60% (active) with HOP-92 NSCLC; -31.4% (active) with A549/ATCC NSCLC. Further, the growth in the test on 786-0 renal and in the test with COLO 205 colon was -84.7% (active) throughout.
As to `COc1cc(-c2nc(SC(C)C)nc(Nc3ccccc3C)c2C#N)cc(OC)c1OC`, the growth in the test with NCI-H23 lung was 105%; in the test on NCI-H322M lung, 106%; in the test with HOP-62 NSCLC, 104%; in the test on NCI-H460 lung, 107%; with HOP-92 NSCLC it was 110%; in the test with A549/ATCC NSCLC it was 101%. Further, the results for the growth in the test with 786-0 renal and in the test on COLO 205 colon were 108% and 117%, respectively.
Regarding `COc1ccccc1-n1c(SCc2cc(OC)c(OC)c(OC)c2)nc2ccc(Cl)cc2c1=O`, the growth was 36.1% with NCI-H23 lung; 55.1% in the test with NCI-H322M lung; 51.8% in the test with HOP-62 NSCLC; 10.8% in the test with NCI-H460 lung; 42.9% in the test with HOP-92 NSCLC; 31.1% with A549/ATCC NSCLC. In addition, the figures for the growth with 786-0 renal and in the test on COLO 205 colon were 51.1% and 28%, respectively.
Consider `Fc1c[c-]c(-c2ccccn2)c(F)c1.Fc1c[c-]c(-c2ccccn2)c(F)c1.[Cl][Pt+].[Cl][Pt+].c1ccc([PH+](C[PH+](c2ccccc2)c2ccccc2)c2ccccc2)cc1`, for which the growth is -6.3% (active) with NCI-H23 lung; 66.6% in the test with NCI-H322M lung; 20.9% in the test with HOP-62 NSCLC; 8.7% (active) with NCI-H460 lung; 2.42% (active) with HOP-92 NSCLC; 20.6% with A549/ATCC NSCLC. Besides, the figures for the growth in the test on 786-0 renal and in the test with COLO 205 colon were 31.8% and -65.2% (active), respectively.
As for `Cc1ccc2nc(NC(=O)CSC(=S)N3CCN(Cc4ccccc4)CC3)sc2c1`, the growth in the test with NCI-H23 lung was 1.13% (active); in the test on NCI-H322M lung, -71.8% (active); in the test with HOP-62 NSCLC it was -59.1% (active); in the test on NCI-H460 lung it was -70.9% (active); in the test with HOP-92 NSCLC, -55.4% (active); with A549/ATCC NSCLC, 1.71% (active). The figures for the growth in the test on 786-0 renal and with COLO 205 colon were -21.1% (active) and -63.3% (active), respectively.
For the compound `Cc1cc(=O)[nH]n1-c1cc(Cl)ccc1N`, the growth in the test with NCI-H23 lung is 107%; with NCI-H322M lung, 112%; in the test on HOP-62 NSCLC, 103%; in the test with NCI-H460 lung it was 113%; in the test with HOP-92 NSCLC, 114%; in the test with A549/ATCC NSCLC, 105%. The results for the growth in the test with 786-0 renal and with COLO 205 colon were 104% and 103%, respectively.
